KCNQ2 pot: potentiators of rat KCNQ2 potassium channel. CHO-K1 KCNQ2, FluxOR thallium flux fluorescence; stronger effect = higher value. B-score at 10 µM. hit rate 0.54% among 310,000;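 active = fluorescence ratio B-score at least 3 SD of library B-scores, with initial fluorescence B-score within 3 of them, cut at about 5.3 in these data; same plate scores as AID 2156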;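 note: B-score of peak minus minimum over baseline fluorescence ratio after K+ and Tl+ stimulus; positive B-score means potentiation of KCNQ2 with more thallium influx and brighter signal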
Target sequence (O88943 whole entry, looked up): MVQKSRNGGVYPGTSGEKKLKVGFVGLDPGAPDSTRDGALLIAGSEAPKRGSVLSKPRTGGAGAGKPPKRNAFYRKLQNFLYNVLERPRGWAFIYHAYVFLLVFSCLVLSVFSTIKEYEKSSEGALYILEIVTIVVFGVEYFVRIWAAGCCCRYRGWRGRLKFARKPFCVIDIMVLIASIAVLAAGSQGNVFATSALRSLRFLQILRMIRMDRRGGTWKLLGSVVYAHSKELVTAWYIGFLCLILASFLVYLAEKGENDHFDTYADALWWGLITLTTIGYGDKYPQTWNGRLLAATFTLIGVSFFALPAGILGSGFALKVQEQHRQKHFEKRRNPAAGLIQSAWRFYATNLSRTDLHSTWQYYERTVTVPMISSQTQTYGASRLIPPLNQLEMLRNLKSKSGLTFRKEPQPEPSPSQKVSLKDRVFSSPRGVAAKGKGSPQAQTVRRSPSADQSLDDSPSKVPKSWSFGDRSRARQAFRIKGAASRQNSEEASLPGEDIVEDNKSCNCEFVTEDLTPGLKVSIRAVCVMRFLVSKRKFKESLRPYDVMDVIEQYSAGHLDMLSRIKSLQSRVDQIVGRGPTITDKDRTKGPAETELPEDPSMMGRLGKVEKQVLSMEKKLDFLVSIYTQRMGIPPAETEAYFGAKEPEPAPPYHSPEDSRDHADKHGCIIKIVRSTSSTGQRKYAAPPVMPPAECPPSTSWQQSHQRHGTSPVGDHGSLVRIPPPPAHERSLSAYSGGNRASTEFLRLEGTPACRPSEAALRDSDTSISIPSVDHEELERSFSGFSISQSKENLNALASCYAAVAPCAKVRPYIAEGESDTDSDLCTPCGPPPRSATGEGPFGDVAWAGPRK
KCNQ2 block: inhibitors of rat KCNQ2 potassium channel. O88943. CHO-K1 KCNQ2, FluxOR thallium flux, 20 min; stronger effect = lower value. B-score at 10 µM. hit rate 1.1% among 310,000. AID 2156;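 active = fluorescence ratio B-score at most minus 3 library SDs, with starting brightness B-score within 2 library SDs, cut at about -5.5 in these data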
* marks the source's active call; other numbers are inactive results. Hits are enriched below; roughly 1.6% of the tested compounds scored in any of these assays.

`O=C(CSc1n[nH]c(=O)[nH]c1=O)N/N=C/c1ccccc1O` gave KCNQ2 pot 0.06 and KCNQ2 block inactive.
Screening Nc1nnc(SCc2nnc(-c3ccccc3)o2)s1 returned KCNQ2 pot 0.13 and KCNQ2 block inactive.
COC(=O)C1=C(C)N(Cc2ccccc2)C(=O)/C1=C\c1ccco1 was read as KCNQ2 pot -5.7 and KCNQ2 block -5.7*.
CN(CCOc1ccc(Br)cc1)CC(O)COc1ccc(C#N)cc1 (configuration not stated) was read as KCNQ2 block inactive.
Screening Cc1cc(=O)[nH]c(SCC(=O)NCCC2=CCCCC2)n1 returned KCNQ2 block inactive.
Screening CCC(CC)c1nnc(NC(=O)C2CC(=O)N(C3CCCC3)C2)s1 (configuration not stated) returned KCNQ2 block inactive.
For CCN(CC)S(=O)(=O)c1cccc(NC(=O)COc2ccc(C#N)cc2OC)c1 the results were KCNQ2 pot 7.5* and KCNQ2 block inactive.
Screening Cc1ccc(S(=O)(=O)NC(C(=O)OCC(=O)NC(=O)c2cccn2C)C(C)C)cc1 (configuration not stated) returned KCNQ2 pot 0.09 and KCNQ2 block inactive.
`O=C(O)C(Cc1c[nH]c2ccccc12)NS(=O)(=O)c1ccc(Br)cc1` (configuration not stated) gave KCNQ2 pot 1.2 and KCNQ2 block inactive.
For C=CCN1C(=O)C(CC(=O)Nc2ccc(OCCC)cc2)N(CCCN2CCN(Cc3ccccc3)CC2)C1=S (configuration not stated) the results were KCNQ2 pot -6.8 and KCNQ2 block -6.8*.
For COc1ccc(-c2cc(C(=O)Nc3cccc(O)c3)no2)cc1 the results were KCNQ2 block inactive.
`O=C(CNC(c1ccccc1)c1ccccc1)NCc1ccccc1Cl` gave KCNQ2 pot -6 and KCNQ2 block -6*.
`N#C/C(=C/C=C/c1ccccc1)C(=O)Nc1ccccc1` gave KCNQ2 block inactive.
`O=C(Nc1c2c(nn1-c1ccc(F)cc1)CS(=O)(=O)C2)c1ccc2c(c1)OCO2` gave KCNQ2 block inactive.
O=C(NCC(c1ccco1)N1CCc2ccccc21)c1ccccc1F (configuration not stated) was read as KCNQ2 block inactive.
Screening CC(NC(=O)C(=O)NCCN1CCN(C(=O)c2ccccc2Br)CC1)c1ccccc1 (configuration not stated) returned KCNQ2 block inactive.
`COc1ccccc1C(=O)NC(=Nc1nc2ccccc2o1)NC(=O)c1ccccc1OC` gave KCNQ2 pot -14 and KCNQ2 block -14*.
For COc1ccc(Oc2cnc3ccccc3n2)cc1 the results were KCNQ2 pot -6 and KCNQ2 block -6*.
Cc1ccc(-c2noc(CN(C(=O)CCN3C(=O)c4ccccc4C3=O)C(C)C)n2)cc1 was read as KCNQ2 pot -5.7 and KCNQ2 block -5.7*.
Screening CCC(=O)N1CCN(c2ccccc2NC(=O)c2cccc(C)c2)CC1 returned KCNQ2 block inactive.
Screening Cc1ccccc1NC(=O)CSc1nc2n(n1)CCCCC2 returned KCNQ2 pot 1.4 and KCNQ2 block inactive.
For Cc1cccc(C(=O)N2CCCC(N3CCN(c4cccc(Cl)c4)CC3)C2)n1 (configuration not stated) the results were KCNQ2 pot 0.04 and KCNQ2 block inactive.
Cc1ccc(CCNC(=O)CSCc2ccc(F)cc2)cc1 was read as KCNQ2 block inactive.
Screening Cc1c(Cl)cccc1NC(=O)CSc1ncnc2c1cnn2CCc1ccccc1 returned KCNQ2 block inactive.
`CC(C(=O)Nc1ccccc1Oc1ccccc1)c1ccccc1` (configuration not stated) gave KCNQ2 pot 8.9* and KCNQ2 block inactive.
`COc1ccc(S(=O)(=O)N2CCCCC2)cc1NC(=O)C1COc2ccccc2O1` (configuration not stated) gave KCNQ2 block inactive.
For COc1cc(S(=O)(=O)NC2CCSc3ccccc32)ccc1NC(C)=O (configuration not stated) the results were KCNQ2 block inactive.
Screening O=C(O)CCCCCNC(=O)c1cccc(Br)c1 returned KCNQ2 block inactive.
Screening CCOc1ccc(N2C=Nc3ccc(OCC)cc3C2)cc1 returned KCNQ2 pot 1.1 and KCNQ2 block inactive.
For CCN(CC)S(=O)(=O)c1ccc(S(=O)(=O)NCC2CCCO2)cc1 (configuration not stated) the results were KCNQ2 block inactive.
Screening CCCC(=O)NCc1ccccc1Cl returned KCNQ2 block inactive.
Screening COc1ccc(CCNC(=O)CSc2nc(C)nc3sccc23)cc1OC returned KCNQ2 block inactive.
O=C(CCCN1C(=O)/C(=C/c2ccc(F)cc2)SC1=S)NC1CCS(=O)(=O)C1 (configuration not stated) was read as KCNQ2 pot 0.92 and KCNQ2 block inactive.
For Cc1ccc(OCC(=O)N/N=C2\CCOc3c(C)cccc32)cc1 the results were KCNQ2 pot -6.8 and KCNQ2 block -6.8*.
Screening CC(C)CCNC(=O)C(c1ccco1)N(CCCO)C(=O)Cn1nnc(-c2ccc(F)cc2)n1 (configuration not stated) returned KCNQ2 pot 0.71 and KCNQ2 block inactive.
CCC(=O)n1nc(NCc2ccccc2OC)nc1NCc1ccccc1OC was read as KCNQ2 pot -7.3 and KCNQ2 block -7.3*.
For COc1ccc2oc(C(=O)N3CCN(C(=O)c4ccco4)CC3)c(C)c2c1 the results were KCNQ2 pot 3.3 and KCNQ2 block inactive.
COc1cc(O)cc2c1[C@@H]1Oc3c(ccc(O)c3CC=C(C)C)[C@@H]1CO2 was read as KCNQ2 pot -6.5 and KCNQ2 block -6.5*.
`O=c1c2cc(-c3ccccc3)sc2ncn1/N=C/c1ccco1` gave KCNQ2 pot -5.9 and KCNQ2 block -5.9*.
`CN1CCN(S(=O)(=O)c2cccc(C(=O)Nc3ccccc3N3CCCCC3)c2)CC1` gave KCNQ2 pot -6 and KCNQ2 block -6*.
For O=C(COc1ccc2ccccc2c1Br)N1CCCC1 the results were KCNQ2 pot 2.3 and KCNQ2 block inactive.
Cc1ccccc1NC(=S)NC(NC(=O)COc1ccccc1)C(Cl)(Cl)Cl (configuration not stated) was read as KCNQ2 block inactive.
CC(=O)N1CCN(c2ccccc2NC(=O)COc2cc(C)cc(C)c2)CC1 was read as KCNQ2 block inactive.
Cc1onc(-c2c(F)cccc2Cl)c1C(=O)OCC(=O)NC(c1ccccc1)c1ccccc1 was read as KCNQ2 pot -5.6 and KCNQ2 block -5.6*.
Screening CCCc1cc(=O)[nH]c(SCC(=O)c2cc(C)n(CCOC)c2C)n1 returned KCNQ2 pot 0.18 and KCNQ2 block inactive.
`CC1CC(=O)N(CC(=O)Nc2ccc(Br)cc2)c2ccccc2S1(=O)=O` (configuration not stated) gave KCNQ2 pot 0.02 and KCNQ2 block inactive.
CSc1nnc(C(C)c2ncc(C(F)(F)F)cc2Cl)n1C (configuration not stated) was read as KCNQ2 pot 0.91 and KCNQ2 block inactive.
Screening CCn1cc(C2=NC(c3ccccc3)CO2)c2ccccc21 (configuration not stated) returned KCNQ2 pot -5.7 and KCNQ2 block -5.7*.
`CCn1c(SCc2cccc(F)c2)nnc1-c1ccncc1` gave KCNQ2 pot 0.79 and KCNQ2 block inactive.

Assay outcomes (PubChem)
